From PubChem BioAssay AID1347075 (National Center for Advancing Translational Sciences (NCATS), 2019)
The campaign covered roughly 400,000 compounds. About 5,500 (1.4%) were called active. A call without a number means that no potency is given here. About 9% were inconclusive and are not listed. The call rests on the fitted dose curve; in most records, active means well fitted cell-killing curve with a large enough effect; inconclusive means small, poorly fitted or top-dose-only effect, or effect the other way; inactive means flat fitted curve, though single readings scatter. The sample as a whole holds a higher share of actives than the screen did.

Assay: qHTS assay for MDR1-selective chemotherapeutics: Primary screen using the parental adenocarcinoma cell KB-3-1; further: nearly all actives have a fitted effect of over 60% in size
Details: KB-3-1 viability, CellTiter-Glo ATP luminescence, 72 h; series mostly up to 46.1 µM
Excerpt: A prime difficulty in effectively treating cancer is the development of cellular resistance to multiple structurally unrelated anticancer drugs, a phenomenon known as multidrug resistance (MDR). […] Numerous strategies to overcome P-gp-mediated MDR have been explored, including the design of drugs that evade recognition and efflux, and development of inhibitors to block efflux and restore drug accumulation. […] An alternative approach is to exploit resistance by identifying drugs that target MDR cells over the non-resistant parental cells from which they were selected. […] The development of MDR1-selective agents represents a new strategy for resolving multidrug resistance, as it remains a long-standing clinical challenge for cancer chemotherapy.
Our goal is to identify compounds that selectively kill P-gp-expressing MDR cells. We will identify MDR1-selective compounds by comparing toxicity of compounds in the screening library against parental, drug-naive (KB-3-1) adenocarcinoma cells as well as their drug-selected MDR sub-line (KB-V1). The differential toxicity of compounds against these two cell lines will be used to identify MDR1-selective compounds, whose cytotoxicity is potentiated, rather than diminished, by P-gp expression. This assay will be utilized to conduct a quantitative high-throughput screen (qHTS) in collaboration with the NIH Chemical Genomics Center to identify selective agents, and probe hits arising from the screen will be validated using secondary assays and characterized through a well-established follow-up research program. This screen was run against the entire NCGC library collection of about 400,000 compounds.
NIH Molecular Libraries Probe Production Network [MLPCN]
NIH Chemical Genomics Center [NCGC]
PI: Michael Gottesman PhD, National Cancer Institute, NIH
Briefly, 5 microL of media containing either KB-3-1 cells (columns 1-2, 4-48) are dispensed into Greiner white, treated solid-bottom 1536-well assay plates (media-only control is added to column 3). Compounds are then transferred via Kalypsys pin tool equipped with 1536-pin array (10 nL slotted pins, V&P Scientific, San Diego, CA). Following addition of compound, the plates are incubated at 37 degrees C for 72 hours. CellTiter-Glo (2.5 µL/well) is then added, and the plates are read in a ViewLux reader (Perkin-Elmer, clear luminescence filter, 1 second exposure, 1x binning) following a 10 minute incubation. All cells are dispensed in DMEM phenol-red free media containing 10% FBS.
Library plates were screened starting from the lowest and proceeding to the highest concentration. Vehicle-only plates, with DMSO being pin-transferred to columns 5-48, will be inserted uniformly at the beginning and the end of each library in order to monitor and record any shifts in the background, which can be affected by reagent dispensers or loss in enzyme activity over time. Screening data will be corrected, normalized, and concentration-effect relationships will be derived by using publicly-available NCGC, NCATS curve fitting algorithms (http://ncgc.nih.gov/pub/openhts).
Potency means the concentration at half of the fitted maximal effect.

Row | Compound | Potency
1 | Cc1nc2nc(NCc3cccc(Br)c3)[nH]n2c(=O)c1Cc1ccccc1 | inactive
2 | CC(NC(=O)c1cccc2ccccc12)c1ccc2c(c1)CCCC2 (stereo unspecified) | 10.3 µM (active)
3 | Cc1cc(Cl)ccc1NC(=O)Cc1ccc(NC(=O)N2CCCCc3ccccc32)cc1 | inactive
4 | S=c1[nH]nc(-c2ccco2)n1/N=C/c1ccc(Br)s1 | inactive
5 | CCc1cccc(C)c1NC(=S)N(CCCN1CCN(C)CC1)Cc1cccs1 | inactive
6 | O=C1CCCC2=C1[C@@]1(CCC(c3ccccc3)C1)N=C(Nc1nc3ccccc3o1)N2 (stereo partly specified) | inactive
7 | COc1ccccc1N1CCN(c2ccc(=O)n(CC(=O)NCc3ccc(OC(C)C)cc3)n2)CC1 | inactive
8 | O=[N+]([O-])c1c(NCCO)cc(Sc2nc3ccccc3s2)c2nonc12 | inactive
9 | CCOC(=O)Cc1ccc(NC(=O)Nc2c[nH]c(=O)[nH]c2=O)cc1 | inactive
10 | Cc1ccc2nc(COc3cccc(NC(=O)c4ccccc4Cl)c3)cc(=O)n2c1 | inactive
11 | COC(=O)CC1Oc2ccccc2-n2cc(-c3ccccc3)nc21 (stereo unspecified) | inactive
12 | CC(C)(C)OC(=O)N(Cc1ccco1)S(=O)(=O)c1ccccc1Br | inactive
13 | Clc1cccc[n+]1CCCC[n+]1ccccc1Cl | inactive
14 | COc1ccccc1CNC(=O)CCCCn1c(=O)c2ccccc2n(CC(=O)Nc2cc(Cl)ccc2C)c1=O | inactive
15 | CCOCCCNC(=O)c1c(NC(=O)Cc2coc3c(C)c(C)ccc23)sc2c1CCC2 | inactive
16 | CCc1ccc(C(=O)CC2(O)C(=O)N(CCc3ccccc3)c3ccc(Br)cc32)cc1 (stereo unspecified) | inactive
17 | Cc1ccc(-c2cc(=O)c3ccc(F)cc3[nH]2)cc1 | inactive
18 | CCOc1ccccc1NC(=O)Cn1nnc(C(=O)NCc2cccs2)c1N | 0.259 µM (active)
19 | Cn1c(-c2ccc(C(=O)c3ccccc3)s2)nc2ccccc21 | inactive
20 | COc1ccc(-c2noc(CSc3nc(C)cc(=O)[nH]3)n2)cc1OC | inactive
21 | Cc1cccc(NC(=O)c2ccc([N+](=O)[O-])o2)c1 | 9.2 µM (active)
22 | COc1cc(CNCCN(C)C)ccc1OCc1c(F)cccc1Cl | inactive
23 | COc1ccccc1N1CCN(C(=O)c2cc(=O)c3cc(C)cc(C)c3o2)CC1 | 0.206 µM (active)
24 | CN(CCOc1ccc(CC2SC(=O)NC2=O)cc1)c1ccccn1 (stereo unspecified) | inactive
25 | Cc1cc(-c2ccc(S(=O)(=O)N3CCN(c4cccc(C(F)(F)F)c4)CC3)s2)on1 | inactive
26 | COc1ccc(NC(=O)c2ccco2)cc1NC(=O)COc1ccc(C)c(C)c1 | inactive

Row | Compound | Potency
27 | Cc1cc(C)c(C(=O)CSc2nc(C)cc(=O)[nH]2)c(C)c1 | inactive
28 | COc1ccc(-c2ccc(=O)n(CC(=O)Nc3ccc(Br)cc3F)n2)cc1 | inactive
29 | C[N+](C)(C)CCNC(=O)c1c[nH]c2ccccc12 | inactive
30 | CCCSc1nc2sc3c(c2c(=O)n1-c1cccc(Br)c1)CC(C)(C)OC3 | inactive
31 | Oc1ccc(Br)cc1C1C=C(c2ccc3c(c2)OCO3)NC(c2ccc(Cl)cc2)N1 (stereo unspecified) | inactive
32 | CN(CCC#N)c1ccc(C=O)cc1 | inactive
33 | O=C(Cn1c(=O)n(Cc2ccco2)c(=O)c2ccccc21)NCC1CCCO1 (stereo unspecified) | inactive
34 | CCOc1cc(/C=C(\C#N)C(=O)Nc2ccccc2C)ccc1OCc1cc(=O)n2nc(CC)sc2n1 | inactive
35 | COc1cc(C(=O)Nc2ccc(OCc3cc(=O)n4ccc(C)cc4n3)cc2)cc(OC)c1OC | inactive
36 | CCc1ccc(OCCCn2c(CCCNC(=O)C3CCCCC3)nc3ccccc32)cc1 | inactive
37 | Cc1cccc(-n2ncc(C(=O)N3CCC(C)CC3)c2C2CCN(C(=O)OC(C)(C)C)CC2)c1 | inactive
38 | COc1ccc(C(=NN)c2ccc(OC)cc2)cc1 | inactive
39 | COc1ccccc1NS(=O)(=O)c1ccc(C(=O)N2CCN(c3ccccc3O)CC2)cc1 | inactive
40 | Cc1cccc(CN2Cc3cccc4c3[C@H](C=CC4)CC2=S)c1 | inactive
41 | CCOC(=O)c1c(C)[nH]c(C)c1C(=O)COC(=O)/C=C/c1cccc([N+](=O)[O-])c1 | inactive
42 | CCCc1cc(-c2nc(-c3ccc(C)cc3)cs2)ccn1 | 11.6 µM (active)
43 | CCOc1ccc(NC(=O)Cn2cc(C(=O)c3ccc(C)cc3)c(=O)c3cc4c(cc32)OCCO4)cc1 | inactive
44 | CC(=O)Cn1cnc2c(cnn2-c2ccccc2)c1=O | inactive
45 | CCN(CC)CCNc1ccc(Cl)cc1[N+](=O)[O-] | inactive
46 | COc1ccccc1CNC(=O)CS(=O)(=O)c1cccc2nsnc12 | inactive
47 | COc1ccc(C(=O)/C=C/Nc2ccccn2)cc1 | inactive
48 | COc1ccccc1N1CCN(C(=O)c2ccc(NC3=NC4CS(=O)(=O)CC4S3)cc2)CC1 (stereo unspecified) | inactive
49 | CC(C)c1cc(C(=O)O)n[nH]1 | inactive
50 | CC12CCC(C(=O)N(NC(=O)c3ccccc3O)C1=O)C2(C)C (stereo unspecified) | 16.4 µM (active)
51 | O=C(CSc1nc(-c2cccc(F)c2)[nH]c1-c1ccccc1)Nc1ccc2c(c1)OCO2 | inactive
52 | COc1ccc(Cl)cc1NC(=O)CSc1nc(-c2cccs2)cc(C(F)(F)F)n1 | inactive

Row | Compound | Potency
53 | O=C(NCc1ccccc1Cl)c1cccn1-c1nnc(N2CCCCC2)s1 | inactive
54 | C=CCSC1=C(C#N)C(c2cc(Br)c(O)c(OC)c2)CC(=O)N1 (stereo unspecified) | inactive
55 | CO[C@H]1O[C@@H]2O[C@@]3(C)CC[C@@H]4[C@@H](C)CC[C@@H]([C@H]1C)[C@@]24OO3 | inactive
56 | CCN(CC)CCNC(=O)c1ccc(NS(=O)(=O)c2ccc3c(c2)OCCO3)cc1 | inactive
57 | O=c1c2cccnc2n(Cc2cccc(F)c2)c(=O)n1Cc1ccccc1Cl | inactive
58 | O=C(CO/N=C/c1ccccc1O)NNC(=O)c1ccccc1Cl | inactive
59 | COc1cccc(-n2c(SCC(=O)NC3CCCCC3)nc3n[nH]c(C)c3c2=N)c1 | 13 µM (active)
60 | CCOC(=O)c1c(C)oc2nc(C)nc(Nc3ccc(CC)cc3)c12 | inactive
61 | CN(Cc1ccccc1)c1ccc(/C=C/c2ccnc3ccccc23)cc1 | inactive
62 | O=C(Nc1nc2ccc([N+](=O)[O-])cc2s1)c1ccc(S(=O)(=O)N2CCCc3ccccc32)cc1 | 2.06 µM (active)
63 | Cc1ccc(C)c(N2CCN(C(=O)C3CCC(CNS(=O)(=O)c4cccs4)CC3)CC2)c1 (stereo unspecified) | inactive
64 | Cc1ccc(C)c(NC(=O)CSC2=Nc3ccccc3N=C(c3ccc(F)cc3)C2)c1 | inactive
65 | COc1ccc(CNC(=O)c2ccc3c(c2)nc2n3CCOC2)c(OC)c1 | inactive
66 | Cc1ccc(N(C)C(=O)C2CCN(S(=O)(=O)c3ccc4c(c3)CCCN4C(=O)C3CCC3)CC2)cc1 | inactive
67 | CCNC(=S)Nc1ccc2c(c1)c(=O)n(C)n2Cc1ccc(Cl)cc1 | inactive
68 | COc1cc2nc(C#Cc3nc4cc(OC)c(OC)cc4[nH]3)[nH]c2cc1OC | inactive
69 | CC[n+]1cc(C)ccc1/C=C/c1ccc(N(C)C)cc1 | 1.84 µM (active)
70 | Brc1ccccc1/C=N/Nc1nc2ccccc2o1 | inactive
71 | O=C(Nc1ccc(OC(F)(F)F)cc1)c1cc2c(=O)n3ccccc3nc2s1 | inactive
72 | O=C(Nc1ccccc1Cl)/C(Cl)=C(\Cl)S(=O)c1ccccc1 (stereo unspecified) | 6.51 µM (active)
73 | O=C(Cn1cnc2c(cnn2-c2ccc(F)cc2)c1=O)NCCc1ccccc1 | inactive
74 | C=CC(=O)OCCOCCOCCOCCOC(=O)C=C | 10.3 µM (active)
75 | COc1ccccc1CN1CCC(CNC(=O)c2cnn(-c3ccccc3Cl)c2C2CCN(C(=O)OC(C)(C)C)CC2)CC1 | inactive
76 | COc1ccc(C(=O)NNc2cc(C)nc(NNC(=O)c3ccc(OC)cc3)n2)cc1 | inactive
77 | c1ccc(-c2cc(N3CCCCC3)c3ccccc3n2)cc1 | inactive
78 | COc1ccccc1-c1noc(-c2ccc(NCc3ccccc3)c([N+](=O)[O-])c2)n1 | inactive

Row | Compound | Potency
79 | CCCn1c(=N)c(C(=O)NCc2ccccc2)cc2c(=O)n3cccc(C)c3nc21 | inactive
80 | CN(C(=N)N)c1ccc(/C=C2\C=Cc3ccccc32)cc1 | inactive
81 | COc1cc(/C=N/O)cc(Br)c1OCc1cccc(Cl)c1 | 14.6 µM (active)
82 | COc1cc(CNC(=O)c2cc3n(n2)CCCN(Cc2cccc(F)c2)C3=O)cc(OC)c1OC | inactive
83 | CCc1c(C)nc2c(-c3ccccc3)c(C)nn2c1Nc1ccc(NC(C)=O)cc1 | inactive
84 | Cc1ccc(Cn2cc(CN3CC(N4CCN(C)CC4)CS3(=O)=O)nn2)cc1 (stereo unspecified) | inactive
85 | C=CCn1c(SCc2c(C)noc2C)nc2sc3c(c2c1=O)CCC(C)C3 (stereo unspecified) | 4.11 µM (active)
86 | CNC(=O)C[C@H]1C(=O)N(c2ccc(OC)cc2)C[C@@H]1Cc1ccccc1 | inactive
87 | Cc1ccc(C(CC(=O)O)Nc2nc(N3CCCCC3)nc(N3CCCCC3)n2)cc1 (stereo unspecified) | inactive
88 | CCOC(=O)C1CCCN(S(=O)(=O)c2cc(-c3cc(C)no3)ccc2OC)C1 (stereo unspecified) | inactive
89 | CCOC(=O)c1cc2c(ccn2C)n1CC(=O)N1CCC(C)CC1 | 23.1 µM (active)
90 | CCOc1ccc(N(CC)S(=O)(=O)N2CCCC(C(=O)NCc3ccc(SC)cc3)C2)cc1 (stereo unspecified) | inactive
91 | O=C(NCCC1CCCCN1S(=O)(=O)c1cccs1)C(=O)Nc1ccc(F)cc1F (stereo unspecified) | 23.1 µM (active)
92 | COc1ccc2c(CC(=O)N3CCc4cc(OC)c(OC)cc4C3)coc2c1 | inactive
93 | O=C(OC12CC3CC(CC(C3)C1)C2)c1ccc(NCc2cc(O)ccc2O)cc1 | 7.31 µM (active)
94 | CCCOc1ccc(C(=O)C(CCC(CNCC)C(=O)c2ccc(OCCC)cc2)CNCC)cc1 (stereo unspecified) | 5.17 µM (active)
95 | Cc1cccc(NC(=O)N2CCN(C)c3ncccc32)c1C | inactive
96 | COC(=O)c1cc(NC(=O)CCc2c(C)nc3c4c(C)cc(C)nc4nn3c2C)cc(C(=O)OC)c1 | inactive
97 | O=C(CSCc1cccs1)N1CCCC1 | inactive
98 | Cc1nnc(N2CCC(C(=O)Nc3ccc(F)cc3)CC2)c2nn(-c3ccc(Cl)cc3)c(C)c12 | inactive
99 | Cc1ccc(CNC(=O)CSC2=Nc3ccccc3C3=NC(C)C(=O)N23)cc1 (stereo unspecified) | inactive
100 | CCc1nn(CC(=O)N2CCN(c3ccc(Cl)cc3)CC2)c(=O)c2cc3occc3n12 | inactive
101 | COc1ccc(Nc2ncc(C(=O)N3CCN(c4ccccc4OC)CC3)c3ccccc23)cc1 | inactive
